Values without a mark were called inactive.
Compound: C#CCNC(=O)CCSSCCC(=O)NCCc1ccc(C=O)c(C=O)c1
Experiment: lysine labeling ratio R10:1 (500 µM / 50 µM probe), SILAC-ABPP in living cells; higher = lower intrinsic lysine reactivity toward the probe, active = 2 or less
Settings: HeLa; probe concentrations 500 vs 50 µM
In short: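 Each lysine carries an R value: the filtered median of MS1 peptide ratios of high probe to low probe, with the median then taken over forward and reverse replicates. These came from living SILAC light and heavy HeLa cells in PBS at room temperature labelled with an alkyne-tagged, disulfide-linked lysine probe at 500 µM or 50 µM, in forward and reverse swaps. The lysates were mixed, clicked to biotin-azide, trypsin-digested, captured on neutravidin, released by DTT, alkylated and run by LC-MS/MS on a TIMS-TOF Pro. The highest value allowed is 20.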

Chain of UniProt P05141 (P05141 whole entry): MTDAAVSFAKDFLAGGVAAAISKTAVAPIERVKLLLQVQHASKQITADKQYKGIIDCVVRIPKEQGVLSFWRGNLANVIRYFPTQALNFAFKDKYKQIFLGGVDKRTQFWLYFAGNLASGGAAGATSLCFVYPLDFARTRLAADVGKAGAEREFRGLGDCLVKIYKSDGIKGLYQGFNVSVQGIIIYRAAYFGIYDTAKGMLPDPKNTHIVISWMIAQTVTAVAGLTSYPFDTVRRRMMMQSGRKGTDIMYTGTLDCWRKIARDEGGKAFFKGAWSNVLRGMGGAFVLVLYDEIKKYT
Chain of UniProt Q14980 (Q14980 whole entry): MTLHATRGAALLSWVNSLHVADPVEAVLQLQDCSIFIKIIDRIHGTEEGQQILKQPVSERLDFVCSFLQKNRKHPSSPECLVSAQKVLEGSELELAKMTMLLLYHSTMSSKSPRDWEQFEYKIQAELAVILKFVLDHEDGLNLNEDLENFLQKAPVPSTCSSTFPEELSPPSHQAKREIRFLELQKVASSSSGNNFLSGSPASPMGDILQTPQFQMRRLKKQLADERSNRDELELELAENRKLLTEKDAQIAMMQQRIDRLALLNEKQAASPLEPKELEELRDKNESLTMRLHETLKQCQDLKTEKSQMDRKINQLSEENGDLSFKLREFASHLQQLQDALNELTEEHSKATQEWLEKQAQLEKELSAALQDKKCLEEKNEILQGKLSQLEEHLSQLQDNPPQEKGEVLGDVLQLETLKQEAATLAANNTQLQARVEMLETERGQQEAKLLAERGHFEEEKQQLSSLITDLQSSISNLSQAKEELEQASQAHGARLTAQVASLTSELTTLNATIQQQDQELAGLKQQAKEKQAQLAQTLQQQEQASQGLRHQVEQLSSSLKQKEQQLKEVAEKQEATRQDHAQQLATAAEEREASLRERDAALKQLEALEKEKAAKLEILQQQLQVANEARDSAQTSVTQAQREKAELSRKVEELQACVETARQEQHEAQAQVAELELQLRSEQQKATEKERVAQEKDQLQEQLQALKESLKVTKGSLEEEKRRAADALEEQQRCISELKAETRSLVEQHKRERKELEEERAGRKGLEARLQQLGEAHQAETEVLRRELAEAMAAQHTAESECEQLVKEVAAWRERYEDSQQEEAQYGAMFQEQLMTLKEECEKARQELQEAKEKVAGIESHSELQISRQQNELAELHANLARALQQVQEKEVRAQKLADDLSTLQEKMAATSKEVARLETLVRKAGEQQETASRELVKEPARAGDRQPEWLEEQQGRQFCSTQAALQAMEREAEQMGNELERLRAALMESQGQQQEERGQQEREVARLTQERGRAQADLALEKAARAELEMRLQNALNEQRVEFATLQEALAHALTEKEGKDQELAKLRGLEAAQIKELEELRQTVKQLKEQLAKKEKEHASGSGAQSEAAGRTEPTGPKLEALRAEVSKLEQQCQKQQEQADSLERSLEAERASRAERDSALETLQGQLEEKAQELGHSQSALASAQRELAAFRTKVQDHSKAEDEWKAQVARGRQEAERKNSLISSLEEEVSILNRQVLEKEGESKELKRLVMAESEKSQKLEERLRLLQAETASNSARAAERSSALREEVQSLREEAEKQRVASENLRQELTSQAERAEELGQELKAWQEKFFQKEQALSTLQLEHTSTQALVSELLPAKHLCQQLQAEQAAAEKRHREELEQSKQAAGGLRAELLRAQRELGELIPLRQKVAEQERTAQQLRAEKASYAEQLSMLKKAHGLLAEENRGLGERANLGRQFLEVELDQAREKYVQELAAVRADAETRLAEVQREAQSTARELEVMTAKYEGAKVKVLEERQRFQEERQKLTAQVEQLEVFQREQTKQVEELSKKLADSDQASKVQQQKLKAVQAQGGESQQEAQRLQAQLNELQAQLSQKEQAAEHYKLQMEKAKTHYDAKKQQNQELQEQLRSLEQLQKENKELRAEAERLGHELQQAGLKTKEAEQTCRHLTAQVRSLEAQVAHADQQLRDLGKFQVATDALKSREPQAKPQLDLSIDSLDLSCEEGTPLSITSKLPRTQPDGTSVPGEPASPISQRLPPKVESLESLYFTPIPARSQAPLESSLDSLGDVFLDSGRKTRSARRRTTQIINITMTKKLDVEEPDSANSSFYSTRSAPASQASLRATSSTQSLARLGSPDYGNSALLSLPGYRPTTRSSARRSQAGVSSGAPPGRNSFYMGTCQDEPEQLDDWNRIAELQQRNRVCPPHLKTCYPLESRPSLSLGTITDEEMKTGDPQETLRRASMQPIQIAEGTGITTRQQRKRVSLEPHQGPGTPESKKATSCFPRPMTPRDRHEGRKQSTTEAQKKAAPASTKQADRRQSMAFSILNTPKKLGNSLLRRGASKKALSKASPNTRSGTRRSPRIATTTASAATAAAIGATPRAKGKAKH
Chain of UniProt P16422 (P16422 whole entry): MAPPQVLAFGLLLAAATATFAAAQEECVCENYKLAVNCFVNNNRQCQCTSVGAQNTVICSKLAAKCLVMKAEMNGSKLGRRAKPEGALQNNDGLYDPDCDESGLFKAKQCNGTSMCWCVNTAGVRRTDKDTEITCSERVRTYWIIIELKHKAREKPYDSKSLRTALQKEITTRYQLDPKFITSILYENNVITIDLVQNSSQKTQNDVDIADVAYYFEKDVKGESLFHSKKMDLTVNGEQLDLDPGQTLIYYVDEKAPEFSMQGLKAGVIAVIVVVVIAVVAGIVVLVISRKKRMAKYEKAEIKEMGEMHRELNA
Chain of UniProt P19438 (P19438 whole entry): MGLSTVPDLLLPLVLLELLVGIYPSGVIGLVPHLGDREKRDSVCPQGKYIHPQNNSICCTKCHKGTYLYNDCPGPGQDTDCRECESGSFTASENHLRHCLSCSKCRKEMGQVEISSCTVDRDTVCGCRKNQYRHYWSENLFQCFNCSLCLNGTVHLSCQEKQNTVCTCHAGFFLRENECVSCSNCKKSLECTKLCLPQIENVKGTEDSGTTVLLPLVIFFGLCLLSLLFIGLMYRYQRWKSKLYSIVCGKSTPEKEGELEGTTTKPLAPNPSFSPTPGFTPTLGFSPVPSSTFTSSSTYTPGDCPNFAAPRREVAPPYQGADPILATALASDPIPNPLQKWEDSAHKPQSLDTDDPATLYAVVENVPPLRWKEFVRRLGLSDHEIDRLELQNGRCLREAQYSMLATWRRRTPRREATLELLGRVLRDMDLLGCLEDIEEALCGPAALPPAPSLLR
Chain of UniProt P43121 (P43121 whole entry): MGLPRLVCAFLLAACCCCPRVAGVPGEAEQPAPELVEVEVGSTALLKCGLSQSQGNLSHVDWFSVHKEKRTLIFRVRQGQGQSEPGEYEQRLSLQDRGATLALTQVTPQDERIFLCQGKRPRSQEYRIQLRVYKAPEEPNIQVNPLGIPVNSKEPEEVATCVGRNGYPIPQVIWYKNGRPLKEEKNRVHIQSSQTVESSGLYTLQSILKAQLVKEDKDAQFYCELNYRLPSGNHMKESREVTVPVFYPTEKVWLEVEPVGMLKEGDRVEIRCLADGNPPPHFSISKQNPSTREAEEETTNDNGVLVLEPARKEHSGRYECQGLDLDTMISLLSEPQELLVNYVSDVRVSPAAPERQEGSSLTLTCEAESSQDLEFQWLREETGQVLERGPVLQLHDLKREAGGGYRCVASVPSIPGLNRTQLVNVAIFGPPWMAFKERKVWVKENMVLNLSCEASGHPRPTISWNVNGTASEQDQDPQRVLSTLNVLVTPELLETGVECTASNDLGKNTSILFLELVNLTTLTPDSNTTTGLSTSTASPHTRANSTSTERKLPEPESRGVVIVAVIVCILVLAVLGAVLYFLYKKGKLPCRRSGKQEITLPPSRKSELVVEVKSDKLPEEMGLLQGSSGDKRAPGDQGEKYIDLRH
Chain of UniProt Q99985 (Q99985 whole entry): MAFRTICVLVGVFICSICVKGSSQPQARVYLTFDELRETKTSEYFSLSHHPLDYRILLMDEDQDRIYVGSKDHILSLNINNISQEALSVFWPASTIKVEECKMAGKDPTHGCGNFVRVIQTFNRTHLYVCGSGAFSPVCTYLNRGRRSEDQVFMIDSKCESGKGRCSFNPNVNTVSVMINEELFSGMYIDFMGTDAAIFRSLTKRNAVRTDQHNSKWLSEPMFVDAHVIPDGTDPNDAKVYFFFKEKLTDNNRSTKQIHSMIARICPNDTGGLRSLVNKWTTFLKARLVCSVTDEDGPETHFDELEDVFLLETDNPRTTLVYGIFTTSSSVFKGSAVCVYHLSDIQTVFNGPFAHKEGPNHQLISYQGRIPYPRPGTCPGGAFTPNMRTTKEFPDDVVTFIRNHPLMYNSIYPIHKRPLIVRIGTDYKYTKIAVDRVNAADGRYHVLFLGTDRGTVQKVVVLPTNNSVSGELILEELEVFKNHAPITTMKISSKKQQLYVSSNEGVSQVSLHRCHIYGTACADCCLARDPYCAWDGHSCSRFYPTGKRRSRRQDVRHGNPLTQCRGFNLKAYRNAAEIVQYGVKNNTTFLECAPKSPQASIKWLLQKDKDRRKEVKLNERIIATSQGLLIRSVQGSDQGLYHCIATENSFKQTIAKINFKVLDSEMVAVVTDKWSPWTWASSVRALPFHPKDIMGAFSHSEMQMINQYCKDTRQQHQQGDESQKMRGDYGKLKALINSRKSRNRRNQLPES
Chain of UniProt O75955 (O75955 whole entry): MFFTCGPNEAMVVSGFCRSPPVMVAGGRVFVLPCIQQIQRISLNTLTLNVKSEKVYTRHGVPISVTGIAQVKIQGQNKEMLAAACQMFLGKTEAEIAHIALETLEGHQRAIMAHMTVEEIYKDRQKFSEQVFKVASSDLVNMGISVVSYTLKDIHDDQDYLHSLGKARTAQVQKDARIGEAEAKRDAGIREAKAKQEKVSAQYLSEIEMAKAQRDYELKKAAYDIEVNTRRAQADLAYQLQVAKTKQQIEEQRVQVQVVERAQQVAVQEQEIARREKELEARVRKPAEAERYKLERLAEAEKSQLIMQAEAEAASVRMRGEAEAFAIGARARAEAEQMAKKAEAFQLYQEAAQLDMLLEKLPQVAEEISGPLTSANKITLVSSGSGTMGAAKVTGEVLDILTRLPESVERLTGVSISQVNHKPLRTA

| Target | lysine labeling ratio R10:1 |
| --- | --- |
| UniProt Q16363 (lysine site: K518) | 2.09 |
| ATP6V0D1 (lysine site: K77) (UniProt P61421) | 1.33 (active) |
| EPHA2 (lysine site: K476) (UniProt P29317) | 3.45 |
| CCT4 (lysine site: K531) (UniProt P50991) | 3.03 |
| SEMA3C (lysine site: K391) (UniProt Q99985) | 4.13 |
| CD97 (lysine site: K422) (UniProt P48960) | 2.07 |
| PPIA (lysine site: K133) (UniProt P62937) | 2.46 |
| UniProt Q6NZI2 (lysine site: K137) | 3.08 |
| NUMA1 (lysine site: K573) (UniProt Q14980) | 1.46 (active) |
| UniProt P02533 (lysine site: K405) | 7.37 |
| RPL3 (lysine site: K272) (UniProt P39023) | 2.04 |
| MYH9 (lysine site: K1845) (UniProt P35579) | 1.57 (active) |
| PTPRS (lysine site: K1001) (UniProt Q13332) | 4.13 |
| EPCAM (lysine site: K155) (UniProt P16422) | 2.33 |
| LAMA5 (lysine site: K2481) (UniProt O15230) | 1.15 (active) |
| FLOT1 (lysine site: K184) (UniProt O75955) | 1.83 (active) |
| MCAM (lysine site: K119) (UniProt P43121) | 11.1 |
| SLC25A5 (lysine site: K245) (UniProt P05141) | 2.26 |
| DDX23 (lysine site: K204) (UniProt Q9BUQ8) | 0.85 (active) |
| VAPA (lysine site: K205) (UniProt Q9P0L0) | 7.76 |
| TNFRSF1A (lysine site: K107) (UniProt P19438) | 1.07 (active) |
| IGSF8 (lysine site: K194) (UniProt Q969P0) | 1 (active) |
| IGF1R (lysine site: K474) (UniProt P08069) | 3.24 |

From the supplement of paper PMC11001985
